# The campaign covered roughly 69,000 compounds. About 8,600 (12%) showed an effect of 50% or more. For the sample, strong results were picked, then their nearest neighbours and some compounds at random.
# System: Plasmodium berghei
# Assay: Screen against P. berghei liver stage (PbLuc), transformed with Luciferase, at 10uM
# Assay type: functional, HepG2
# Conditions: tested at 10 uM
row,Structure (SMILES),INHIBITION [%]
1,COCC(=O)N1C[C@H]2CNC[C@@]2(C(=O)NCc2nc(C)cc(C)n2)C1,1.45
2,CN1CCN(Cc2ccncc2)C(=O)C12CCN(c1nccs1)CC2,58.5
3,Cc1cc(C(=O)N2CCCC(c3ccc(C(=O)O)cc3)C2)c(C)o1 (centres undefined),9.52
4,CCOc1ccccc1C(=O)NC(CC(=O)O)c1cccs1 (centres undefined),13.3
5,O=C(c1cnccn1)N1CC2(CCN(Cc3ccsc3)C2)C1,23.3
6,O=C(NCC1CCC1)c1ccc(-n2ccnc2)nn1,-15
7,O=c1cnc2ccccc2n1CCCn1ccnc1,34
8,COc1nccnc1N1CCC(C(=O)O)(n2ccc(C(C)(C)C)n2)CC1,53.8
9,COCC(=O)N1CC[C@@H]2O[C@H](COCc3ccncc3)CC[C@@H]21,33.5
10,COCCC(=O)NCC(O)c1c(F)cccc1F (centres undefined),-2.92
11,CC(=O)N(Cc1ncc(C(C)C)o1)C1CCN(Cc2cc(C)no2)C1 (centres undefined),13.95
12,CC1=Nc2c(c(=O)[nH]n2C(C)C)C(c2ccc3c(c2)OCCO3)S1 (centres undefined),-14.1
13,NC(=O)CC1CC2(CCNCC2)c2cc(F)ccc21 (centres undefined),59.3
14,CCn1ncc2c1CCCC2NCc1ccc(OC)c(C)c1 (centres undefined),38
15,Cc1nc(-c2ccc(S(=O)(=O)N3CCC4(CC3)OCCO4)cc2)co1,48.4
16,CN1CC(=O)N(c2ccsc2)CC12CCN(C(=O)N1CCCC1)C2 (centres undefined),-5.05
17,Cc1nc[nH]c1CN1CCCN(c2nc3ccccc3s2)CC1,76.6
18,CN(C)C(=O)C1CCN(Cn2nc(-c3ccc(F)cc3)oc2=O)CC1,34.7
19,CC(C)N(Cc1ccccc1)Cc1nnsc1Cl,-37.8
20,CC(C)N1Cc2c(C(=O)N3CCOCC3)nn(C)c2C1,6.82
21,O=C(NC1CCN(c2cccc(OC(F)(F)F)c2)C1=O)C1CC1 (centres undefined),61.1
22,CCc1nnc(CN(C)c2nc(C(C)C)nc3c2cnn3C)o1,53.5
23,c1ccc(-c2nnc([C@H]3CCN(C4CCOCC4)C3)o2)cc1,18.4
24,Cc1ccc2c(c1)C1(CCN(C(=O)C3CC3)CC1)CC2N1CCOCC1 (centres undefined),10.7
25,O=C(CN(Cc1ccco1)C1CC1)N1CCCCCC1,-8.11
26,CC(C)C(NC(=O)c1cnc(N2CCOCC2)nc1)c1cccs1 (centres undefined),38.7
27,CNc1cccc(C2CCN(C(=O)c3cccnc3)CC2)n1,-9.27
28,CC(=O)N1CCCC(Cc2cnc(-c3c(C)nn(C)c3C)cn2)C1 (centres undefined),-10.4
29,CCOCCN1CCN(Cc2nc(CC(C)C)no2)CC1,53.575

# Reference: ChEMBL document CHEMBL4513216, “Probing the Open Global Health Chemical Diversity Library for Multistage-Active Starting Points for Next-Generation Antimalarials” (ACS Infect Dis, 2020)
